In PubChem BioAssay AID652257 (The Scripps Research Institute Molecular Screening Center, 2013):
The whole screen tested about 370,000 compounds, of which about 4,800 (1.3%) were called active. Only a selection was taken, and actives are over-represented in it overall. A number with no mark means an inactive call.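 Rule for the calls: active = inhibition above about 21% made by adding two undisclosed values (limit read from the data); inactive = the rest.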

Molecular target: Protein arginine N-methyltransferase 1 (Homo sapiens) (UniProt Q99873)
Sequence (Q99873 whole entry, looked up): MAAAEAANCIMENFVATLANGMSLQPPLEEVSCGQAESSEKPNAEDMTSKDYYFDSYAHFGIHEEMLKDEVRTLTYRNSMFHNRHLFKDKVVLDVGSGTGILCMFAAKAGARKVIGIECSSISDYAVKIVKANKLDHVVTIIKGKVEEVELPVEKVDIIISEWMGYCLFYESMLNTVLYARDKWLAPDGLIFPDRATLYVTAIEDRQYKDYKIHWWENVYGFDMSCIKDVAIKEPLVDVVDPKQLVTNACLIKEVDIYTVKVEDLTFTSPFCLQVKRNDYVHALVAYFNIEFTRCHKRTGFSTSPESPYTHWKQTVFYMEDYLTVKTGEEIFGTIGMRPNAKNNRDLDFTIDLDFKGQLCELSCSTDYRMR
Assay: PRMT1 methyltransferase inhibitors, primary screen, biochemical, fluorescence polarization (AID 652257)
Conditions: recombinant PRMT1, activity-based probe fluorescence polarization; at 2.79 µM; hits give high values

| Compound | inhibition |
| --- | --- |
| Cc1cc(/C=C2/C(=O)NC(=O)N(Cc3ccco3)C2=O)c(C)n1-c1ccc(C(=O)O)cc1 | 42% (active) |
| Fc1ccc(N2CCN(Cc3ccc4c(c3)OCO4)CC2)cc1 | -0.82% |
| CCCOC(=O)C1C2c3ccccc3C(c3ccccc32)C1C(=O)O (stereo unspecified) | -2.66% |
| CC(=O)C1(O)CCC2C3CCC4=C(Cl)C(=O)CCC4(C)C3CCC21C (stereo unspecified) | -3.26% |
| O=C(N/N=C/c1c(O)n(C2CC2)c(=S)[nH]c1=O)c1ccccc1 | 3.82% |
| CC(C)c1ccc(O)c(CN2CCN(c3ccccc3)CC2)c1 | -1.49% |
| CC1CNCCN1c1ccc(Cl)cc1 (stereo unspecified) | -2.9% |
| Cc1cc(C=C2C(=O)NC(=O)NC2=O)c(C)n1-c1ccncc1 | 3.52% |
| O=S(=O)(c1ccccc1)N1CCC2CCNC2C1 (stereo unspecified) | -4.47% |
| CCOC(=O)c1c(-c2ccccc2)oc2ccc(OC(=O)N(C)C)cc12 | 2.78% |
| CN1CCC(N(C)Cc2cccnc2)CC1 | 11.7% |
| CC(C(=O)Nc1ccc(Cl)cc1Cl)N1CC=C(c2ccccc2)CC1 (stereo unspecified) | -2.84% |
| Clc1ccc([C@@H]2CC3CCC2N3)cn1 (stereo partly specified) | -1.63% |
| CCOc1cccc(=NC2CCCCC2)c2c(C)[nH]c(C)c12 | 24.5% (active) |
| CCC(C)NC1(c2ccccc2)CCCCC1 (stereo unspecified) | -3.67% |
| Cc1ccccc1CCC[C@@H](CC1CCCCC1)CN(C)C(=O)Oc1ccccc1 | 0.94% |
| Cc1cc(N2CCNC[C@@H]2C)ccc1N1CC[C@H](O)C1 | 49.5% (active) |
| CC(=NCC1CCCO1)c1c(O)n(-c2ccccc2)c(=O)[nH]c1=O (stereo unspecified) | -2.12% |
| COc1ccc2c(c1)[C@@]13CCCCC1[C@@H](C2)NCC3 (stereo partly specified) | 0.98% |
| ClC(Cl)(Cl)c1ccccc1 | -1.08% |
| COc1ccc(N2C(=O)/C(=C/c3ccco3)C(=O)NC2=S)cc1 | 41.9% (active) |
| CCCCC(=O)N/N=C/c1c(O)n(CCC2=CCCCC2)c(=O)[nH]c1=O | 4.46% |
| O=C1NC(=O)N(c2ccccc2)C(=O)/C1=C/c1ccc([N+](=O)[O-])s1 | 30.1% (active) |
| CCOC(=O)C1(Cc2ccc(Cl)cc2)CCN(C(C)CCn2cccn2)CC1 (stereo unspecified) | -1.84% |
| Cc1cc(N2C(=O)C3CCCN3C2c2ccc(Cl)c(Cl)c2)no1 (stereo unspecified) | 1.57% |
| CC(=O)c1c(O)n(C2CCCCCC2)c(=O)[nH]c1=O | 23.2% (active) |
